Measured values reported in PubChem BioAssay (NCATS).
Records with an inconclusive call do not appear. Active and inactive are the calls of the source. The call rests on the fitted dose curve; in most records, active means well fitted curve in the direction sought with a large enough effect; inconclusive means small, poorly fitted or top-dose-only effect, or another doubt; inactive means no such curve, though single readings can be large; an effect the other way counts as inactive or inconclusive. *1 amine or outer side, *2 acyl side, *3 side chain or, on linkers, in order; H or OH if unused. Where a SMILES comes first, the peptide text is derived from it. [ ]: non-standard residue; d: D form. Ala(indol-2-yl) = N[C@@H](Cc1cc2ccccc2[nH]1)C(=O)O; X7 = O=C([C@@H](CC(O)CCl)O[*:1])[*:2]; aIle = CC[C@@H](C)[C@H](N)C(=O)O; NMeV = CN[C@H](C(=O)O)C(C)C; NMeA = CN[C@@H](C)C(=O)O; Aib = CC(C)(N)C(=O)O; βAla = NCCC(=O)O

Columns and labels:
[1] = molecular target: Glutathione peroxidase 1 (Homo sapiens) (UniProt P07203); experiment: Primary qHTS Assay for Inhibitors of Recombinant Selenoprotein Glutathione Peroxidase 1 (GPX1) (AID 1845191); further: nearly all actives have a fitted effect of over 65% in size; on activity, negative = inhibition: on the % scale 0 is the no-effect control and ±100 the full control effect
Summary of the method: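 GR-coupled assay: compounds preincubated 30 min at room temperature with GPX1, then reaction started with CHP; final 10 nM GPX1, 1 mM GSH, 0.5 mM CHP, 0.5 mM NADPH, 100 nM GR, 0.01% BSA, pH 7.5 Tris buffer. NADPH fluorescence (340/450 nm) read at 0 and 15 min.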

[2] = molecular target: Phospholipid hydroperoxide glutathione peroxidase GPX4 (Homo sapiens) (UniProt P36969); experiment: Primary qHTS Assay for Inhibitors of Recombinant Selenoprotein Glutathione Peroxidase 4 (GPX4) (AID 1845192); further: on the % scale 0 is the no-effect control and ±100 the full control effect; nearly all actives have a fitted effect of over 65% in size
Summary of the method: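 GR-coupled assay: recombinant GPX4 preincubated 30 min with compound at room temperature; final 200 nM GPX4, 1 mM GSH, 0.5 mM cumene hydroperoxide, 0.5 mM NADPH, 100 nM GR, 0.01% BSA, pH 7.5 Tris. NADPH fluorescence (340/450 nm) read at 0 and 15 min.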

[3] = test system: CRL-7250; experiment: Cytotoxic Profiling of Annotated Libraries Using Quantitative High-Throughput Screening (AID 1296008); settings: Five cell lines viability, CellTiter-Glo ATP luminescence, 48-72 h; max response: active compounds read low; further: nearly all actives have a fitted effect of over 60% in size; further: potency means the concentration at half of the fitted maximal effect; on max response: on the % scale 0 is the no-effect control and ±100 the full control effect
Summary of the method: (§1)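 Cells exposed to compounds for 48 or 72 hr at 37 degrees Celsius. Viability read as ATP-coupled luminescence with CellTiter-Glo after 10 min at room temperature.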

[4] = test system: HEK293; experiment: as above; settings: Five cell lines viability, CellTiter-Glo ATP luminescence, 48-72 h; max response: active compounds read low
Summary of the method: as §1

[5] = test system: HaCat; experiment: as above; settings: Five cell lines viability, CellTiter-Glo ATP luminescence, 48-72 h; max response: active compounds read low
Summary of the method: as §1

[6] = test system: KB-3-1; experiment: as above; settings: Five cell lines viability, CellTiter-Glo ATP luminescence, 48-72 h; max response: active compounds read low
Summary of the method: as §1

[7] = test system: Zika virus NS2B-NS3 protease (linked construct); experiment: Primary screen NINDS Rhodamine qHTS for Zika virus inhibitors (AID 1347160); further: on the % scale 0 is the no-effect control and ±100 the full control effect; nearly all actives have a fitted effect of over 55% in size
Summary of the method: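 In 10 mM Tris-HCl pH 8.0 containing 0.01% Tween 20, linked NS2B-NS3 protease (25 nM final) is exposed to test compounds for 15 min. Cleavage of 1.5 microM Rhodamine110 substrate is tracked by fluorescence over 15 min.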

[8] = molecular target: Calcium and integrin-binding protein 1 (Homo sapiens) (UniProt Q99828); experiment: Primary qHTS for Identification of Calcium Integrin Binding Protein 1 (CIB1) Competitor (AID 1508620);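 further: GST tagged CIB1 binding a fluorescein labelled alphaIIb integrin peptide tracer; top concentration of the series differs between compounds; on the % scale 0 is the no-effect control and ±100 the full control effect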
Summary of the method: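 Fluorescence polarization competition: GST-tagged CIB1 (1 uM final) preincubated with compound 15 min at room temperature, then FITC-labelled alphaIIb peptide (100 nM final) added. After 15 min at room temperature, polarization read at Ex 480/Em 540.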

[9] = Primary qHTS for inhibitors of nuclear receptor binding SET domain protein 2 (NSD2) in an isogenic RCH-ACV NSD2 p.E1099K mutant (9B) (AID 1645876); further: nearly all actives have a fitted effect of over 70% in size; further: potency means the concentration at half of the fitted maximal effect
[10] = test system: Nanoluciferase (engineered Oplophorus gracilirostris luciferase); experiment: Primary Nanoluciferase (NLuc) qHTS assay for identification of artifact compounds. (AID 1845222); further: potency means the concentration at half of the fitted maximal effect;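 on activity, negative = inhibition: NLuc secreted into diluted conditioned medium of S16 cells; 0% = DMSO and -100% = no enzyme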
Summary of the method: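 qHTS format, against NLuc in S16 cell-conditioned medium. Nano-Glo substrate 1:100 was added after 15 min at room temperature. Luminescence was taken after a further 5 min.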

[11] = test system: C33A; experiment: Primary qHTS to identify gynecologic anti-cancer compounds using libraries of approved drugs and bioactive compounds (AID 1345084); settings: Gynecologic cancer cell panel viability, ATPlite luminescence, 48 h; series mostly up to 57.5 µM; further: nearly all actives have a fitted effect of over 55% in size; further: potency means the concentration at half of the fitted maximal effect; on activity change, negative = cytotoxicity: on the % scale 0 is the no-effect control and ±100 the full control effect
Summary of the method: (§2)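 ATP-based viability (ATPlite), 1,000 cells/well, 16 h pre-incubation, 48 h compound at 37 C, 5% CO2, 15 min RT before read.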

[12] = molecular target: Luciferin 4-monooxygenase (Photinus pyralis) (UniProt P08659); experiment: Primary firefly luciferase (FLuc) qHTS assay for identification of artifact compounds. (AID 1845220); settings: outcome: dose series up to 54.1 µM unless noted; further: nearly all actives have a fitted effect of over 60% in size;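 on activity change, negative = inhibition: plate controls were DMSO vehicle for no effect and no enzyme for full effect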
Summary of the method: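 Titrated compounds were incubated 15 min at RT, protected from light, with luciferin and ATP at 10 uM; reaction started with 10 nM FLuc, luminescence imaged at 5 min, and concentration-response fitted by Hill equation.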

[13] = Primary fluorescence-based thiol-reactive (MSTI) qHTS assay for identification of artifact compounds. (AID 1845221);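 further: thiol-reactive compounds lower the probe fluorescence signal; nearly all actives have a fitted effect of over 65% in size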
Summary of the method: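 A multi-concentration qHTS design tested compounds against 4 uM MSTI, pH 7.4 phosphate-buffered saline. Plates were protected from light for 1 h at room temperature before imaging fluorescence.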

[14] = test system: CASKI; experiment: Primary qHTS to identify gynecologic anti-cancer compounds using libraries of approved drugs and bioactive compounds (AID 1345084); settings: Gynecologic cancer cell panel viability, ATPlite luminescence, 48 h; series mostly up to 57.5 µM; further: nearly all actives have a fitted effect of over 55% in size; further: potency means the concentration at half of the fitted maximal effect
Summary of the method: as §2

[15] = test system: Es-2; experiment: as above; settings: Gynecologic cancer cell panel viability, ATPlite luminescence, 48 h; series mostly up to 57.5 µM
Summary of the method: as §2

[16] = test system: OV90; experiment: as above; settings: Gynecologic cancer cell panel viability, ATPlite luminescence, 48 h; series mostly up to 57.5 µM
Summary of the method: as §2

[17] = test system: PA-1; experiment: as above; settings: Gynecologic cancer cell panel viability, ATPlite luminescence, 48 h; series mostly up to 57.5 µM
Summary of the method: as §2

[18] = test system: Tov-21-G; experiment: as above; settings: Gynecologic cancer cell panel viability, ATPlite luminescence, 48 h; series mostly up to 57.5 µM
Summary of the method: as §2

[19] = test system: Tov112D; experiment: as above; settings: Gynecologic cancer cell panel viability, ATPlite luminescence, 48 h; series mostly up to 57.5 µM
Summary of the method: as §2

[20] = test system: Hek293T; experiment: as above; settings: Gynecologic cancer cell panel viability, ATPlite luminescence, 48 h, control line for the selectivity index; series mostly up to 57.5 µM
Summary of the method: as §2

Sequence of Phospholipid hydroperoxide glutathione peroxidase GPX4 (Homo sapiens) (P36969 whole entry, looked up): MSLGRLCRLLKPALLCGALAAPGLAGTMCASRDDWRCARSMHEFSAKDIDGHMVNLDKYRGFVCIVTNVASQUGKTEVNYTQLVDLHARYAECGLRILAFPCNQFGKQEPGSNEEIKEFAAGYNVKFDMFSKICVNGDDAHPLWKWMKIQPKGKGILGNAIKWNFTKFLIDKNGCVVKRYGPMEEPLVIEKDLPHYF
Sequence of Glutathione peroxidase 1 (Homo sapiens) (P07203 whole entry, looked up): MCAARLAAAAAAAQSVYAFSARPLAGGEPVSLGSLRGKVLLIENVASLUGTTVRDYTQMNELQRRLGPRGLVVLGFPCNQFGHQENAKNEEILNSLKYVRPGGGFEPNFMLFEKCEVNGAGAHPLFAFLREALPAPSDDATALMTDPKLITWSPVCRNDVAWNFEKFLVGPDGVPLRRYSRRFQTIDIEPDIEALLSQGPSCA
Sequence of Calcium and integrin-binding protein 1 (Homo sapiens) (Q99828 whole entry, looked up): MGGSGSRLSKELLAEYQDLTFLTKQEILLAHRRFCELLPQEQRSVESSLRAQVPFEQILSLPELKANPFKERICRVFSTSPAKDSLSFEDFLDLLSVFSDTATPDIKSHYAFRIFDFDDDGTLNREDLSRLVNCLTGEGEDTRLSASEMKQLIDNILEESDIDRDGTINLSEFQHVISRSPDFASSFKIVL

O=C(CC1NCCC[C@H]1O)Cn1cnc2cc(Br)c(Cl)cc2c1=O (some centres undefined)
inactive: Potency [1] | Potency [2] | max response [3] -5.15% | max response [4] -10.4% | max response [5] -11.7% | max response [6] -10.5%

C[C@@H]1C[C@@H](O)[C@]2(O)O[C@@H]3C[C@@]4(C=O)C(CC[C@@H]5C4CC[C@]4(C)[C@@H](C6=CC(=O)OC6)CC[C@]54O)C[C@H]3O[C@@H]2O1 (some centres undefined)
active: Potency [9] 56.3 nM | Potency [3] 35.5 nM | Potency [4] 44.7 nM | Potency [5] 252 nM | Potency [6] 100 nM
inactive: Potency [7] | Potency [8] | Potency [1] | Potency [2] | Potency [10] | Potency [11]

CC[C@@H](C)[C@@H]1NC(=O)[C@@H]2CCCN2C(=O)[C@@H](CC(O)CCl)OC(=O)CCNC(=O)[C@H](C)N(C)C(=O)[C@H](C(C)C)N(C)C1=O (some centres undefined) (cyclo([NMeA][βAla][X7]P[aIle][NMeV]))
active: Potency [9] 608 nM | Potency [3] 968 nM | Potency [4] 685 nM | Potency [11] 4470 nM | Potency [15] 4470 nM | Potency [16] 447 nM | Potency [17] 1000 nM | Potency [19] 3550 nM
inactive: Potency [7] | Potency [8] | Potency [1] | Potency [2] | outcome [12] inactive [at 25.7 µM] | Potency [13] | Potency [10] | max response [5] -21.3% | Potency [14] | Potency [18]

CC(C)(NC(=O)[C@@H](N)Cc1ccc(O)cc1)C(=O)N[C@@H](Cc1cc2ccccc2[nH]1)C(=O)N[C@@H](Cc1ccccc1)C(=O)O (H-Y[Aib][Ala(indol-2-yl)]F-OH)
inactive: activity change, negative = inhibition [7] -10.9% [at 10.7 µM] | Potency [8] | activity change, negative = viability loss [9] -7% [at 9.23 µM] | activity, negative = inhibition [1] 0.29% [at 9.52 µM] | activity change, negative = inhibition [2] -0.548% [at 9.73 µM] | activity change, negative = inhibition [12] 1.26% [at 11.6 µM] | activity change, negative = thiol reactive [13] 54.2% [at 11.5 µM] | activity, negative = inhibition [10] 2.82% [at 11.6 µM] | max response [3] -5.29% | max response [4] -3.45% | max response [5] -4.8% | outcome [6] | activity change, negative = cytotoxicity [11] 17.2% [at 11.6 µM] | activity change, negative = cytotoxicity [14] 4.29% [at 11.6 µM] | activity change, negative = cytotoxicity [15] 0.783% [at 11.6 µM] | activity change, negative = cytotoxicity [20] -0.36% [at 11.6 µM] | activity change, negative = cytotoxicity [16] 2.67% [at 11.6 µM] | activity change, negative = cytotoxicity [17] 2.34% [at 11.6 µM] | activity change, negative = cytotoxicity [18] 16.4% [at 11.6 µM] | activity change, negative = cytotoxicity [19] -10.9% [at 11.6 µM]

OCc1nnc2n1-c1ccc(Cl)cc1C(c1ccccc1Cl)=NC2
inactive: Potency [7] | Potency [8] | Potency [9] | Potency [1] | outcome [12] | Potency [13] | Potency [10] | max response [3] 0.641% | max response [4] -7.41% | max response [5] -38% | max response [6] 8.98% | Potency [11] | Potency [14] | Potency [15] | Potency [20] | Potency [16] | Potency [18] | Potency [19]

COc1cc2c(c(OC)c1OC)-c1ccc(SC)c(=O)cc1[C@@H](NC(C)=O)CC2
inactive: Potency [7] | Potency [1] | Potency [2] | outcome [12] | Potency [13] | max response [5] 4.59% | Potency [14]
active: Potency [9] 4.6 nM | Potency [10] 19000 nM | Potency [3] 9.2 nM | Potency [4] 8.2 nM | Potency [6] 5.8 nM

COC1C(O)C(C)OC(OC2C(CO)O[C@@H](O[C@@H]3CC4CCC5C(CC[C@]6(C)[C@@H](C7=CC(=O)OC7)CC[C@]56O)[C@@]4(C)[C@H](OC(C)=O)C3)C(O)C2O)C1O (some centres undefined)
active: Potency [9] 2160 nM | Potency [3] 2170 nM | Potency [4] 2430 nM | Potency [5] 4320 nM | Potency [11] 3550 nM | Potency [15] 6310 nM | Potency [20] 3550 nM | Potency [18] 3550 nM | Potency [19] 2820 nM
inactive: Potency [7] | Potency [8] | Potency [1] | Potency [2] | outcome [12] inactive [at 25.7 µM] | Potency [13] | Potency [10] | Potency [16]

CN1CCN(c2nc3ccccc3nc2Cl)CC1
inactive: Potency [7] | Potency [8] | Potency [9] | Potency [1] | Potency [2] | outcome [12] | Potency [13] | Potency [10] | max response [3] -8.1% | outcome [4] | outcome [6] | Potency [11] | Potency [14] | Potency [15] | Potency [20] | Potency [16] | Potency [17] | Potency [18] | Potency [19]

CCc1nn(C)c(C(=O)NCc2ccc(Oc3ccc(C)cc3)cc2)c1Cl
active: Potency [9] 817 nM | Potency [3] 6.5 nM | Potency [4] 7.3 nM | Potency [16] 631 nM
inactive: Potency [7] | Potency [8] | Potency [1] | Potency [2] | outcome [12] | Potency [13] | Potency [10] | max response [5] 1.94% | Potency [15] | Potency [18] | Potency [19]

CN[C@@H]1C[C@H]2O[C@@](C)([C@@H]1OC)n1c3ccccc3c3c4c(c5c6ccccc6n2c5c31)C(=O)NC4
active: Potency [9] 37.2 nM | Potency [3] 3.7 nM | Potency [4] 231 nM | Potency [5] 184 nM | Potency [6] 130 nM | Potency [11] 1260 nM | Potency [14] 251 nM | Potency [15] 631 nM | Potency [20] 4470 nM | Potency [16] 316 nM | Potency [17] 251 nM | Potency [19] 891 nM
inactive: Potency [8] | Potency [1] | outcome [12] | Potency [13] | Potency [10]

Fc1cc(F)c2c(c1)C1C=CCC1C(c1cccnc1)N2 (centres undefined)
active: Potency [9] 8170 nM | Potency [3] 5800 nM | Potency [4] 23100 nM | Potency [6] 4610 nM | Potency [11] 22400 nM | Potency [17] 17800 nM
inactive: Potency [7] | Potency [8] | Potency [2] | outcome [12] | Potency [10]
